These results are taken from PubChem BioAssay (EPA / NIEHS).

Inconclusive results are not listed. The source made the active and inactive calls. Rule for the calls: active = hit-call score of the fitted dose curve at least 0.9, where 1 is the maximum; inconclusive = response in the unintended direction; inactive = score below 0.9.

In the test the target is human Matrix Metalloproteinase-1 (MMP1), MMP1 (gene 4312) (UniProt P03956). Nature of the test: NVS_ENZ_hMMP1: NovaScreen (NVS) Enzymatic Assay for human Matrix Metalloproteinase-1 (MMP1) (AID 2283181). The protocol: NVS_ENZ_hMMP1 is a biochemical, single-readout assay that uses extracted gene-proteins in a cell-free assay. Measurements were taken 1 hour after chemical dosing in a 96-well plate.NVS_ENZ_hMMP1 is one of one assay component(s) measured or calculated from the NVS_ENZ_hMMP1 assay. It is designed to make measurements of enzyme activity, a form of enzyme reporter, as detected with fluorescence intensity signals by Fluorescence technology.Data from the assay component NVS_ENZ_hMMP1 was analyzed into 1 assay endpoint. This assay endpoint, NVS_ENZ_hMMP1, was analyzed in the positive analysis fitting direction relative to DMSO as the negative control and baseline of activity. Using a type of enzyme reporter, loss-of-signal activity can be used to understand changes in the enzymatic activity as they relate to the gene MMP1. Furthermore, this assay endpoint can be referred to as a primary readout, because this assay has produced multiple assay endpoints where this one serves a enzymatic activity function. To generalize the intended target to other relatable targets, this assay endpoint is annotated to the protease intended target family, where the subfamily is matrix metalloproteinase.
human Matrix Metalloproteinase-1 (MMP1), MMP1 (gene 4312), sequence (P03956 whole entry, looked up): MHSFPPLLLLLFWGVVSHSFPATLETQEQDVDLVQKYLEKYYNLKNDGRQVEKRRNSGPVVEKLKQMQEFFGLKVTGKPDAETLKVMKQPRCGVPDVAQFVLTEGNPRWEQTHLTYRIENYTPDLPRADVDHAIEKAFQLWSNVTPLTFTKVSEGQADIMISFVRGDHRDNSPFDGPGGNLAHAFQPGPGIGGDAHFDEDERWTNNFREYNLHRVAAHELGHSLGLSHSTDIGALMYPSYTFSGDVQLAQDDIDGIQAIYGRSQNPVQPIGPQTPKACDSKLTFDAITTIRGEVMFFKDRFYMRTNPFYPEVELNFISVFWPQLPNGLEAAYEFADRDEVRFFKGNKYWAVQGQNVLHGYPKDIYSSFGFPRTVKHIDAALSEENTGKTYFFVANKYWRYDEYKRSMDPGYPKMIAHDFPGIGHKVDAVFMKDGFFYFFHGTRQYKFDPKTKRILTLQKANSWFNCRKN
Binding assays used specific radioligands (tritiated, iodinated) with non-radioactive competitive displacement ligands in agonist or antagonist protocols (as indicated) and various reference compounds and inhibitors to titrate specific binding to receptors and transporters. Most enzyme assays (CYPs, kinases, phosphatases, proteases, HDACs) used recombinant protein and specific substrates (fluorescence mostly, some colorimetric and radioactive) and inhibitors, followed by a biochemical separation of substrate and product. All assays for the biochemical HTS were initially run in duplicate at a single concentration (10 uM for CYP450 assays and 25 uM for all others). Assay-chemical combinations meeting a pre-defined threshold (e.g., 30% inhibition and other criteria defined below) were then run in singleton concentration-response format with maximum concentration of 20 uM for CYPs and 50 uM for all others. Each assay was run with positive and negative controls, and concurrent controls on every plate. The follow-up (secondary) screen tested active chemical-pairs in concentration series, as well as a few additional assays not tested in the primary screen, some selected negative inactives, and several cases re-run in the concentration series for confirmatory purposes.
With `O=c1[nH]c2ccc(S(=O)CCN3CCC(Cc4ccc(F)cc4)CC3)cc2o1` (stereo not given), the call was inactive.
`Cc1ccc(S(=O)(=O)NC(=O)NN2CCCCCC2)cc1`: the concentration at half-maximal activity (AC50) was 6.9 µM (active).
With `c1ccc(C(O[C@@H]2CCCN(CCc3ccc4c(c3)OCO4)C2)c2ccccc2)cc1`, the AC50 is 8.81 µM (active).
In the case of `Clc1cc(Cl)c(Cl)cc1Cl`, the compound was called inactive.
As for `O=C(O)c1cccc(C(=O)O)c1`, the AC50 was 13 µM (active).
Consider `CC(=O)Oc1ccccc1C(=O)O`, for which the compound was classed as inactive.
On the same count and under the same terms, to `CC(=O)O[C@]1(C(C)=O)CC[C@H]2[C@@H]3C=C(Cl)C4=CC(=O)[C@@H]5C[C@@H]5[C@]4(C)[C@H]3CC[C@@]21C` belongs “inactive”.
For `O=[N+]([O-])c1ccc(O)cc1`, the half-maximal activity concentration (AC50) was 16.9 µM (active).
Take `CCCCCC(=O)O`: the call was inactive.
On to `CCN(CC)CCOc1ccc(C(=C(Cl)c2ccccc2)c2ccccc2)cc1`, for which the call was inactive.
As to `O=C(NO)C1(NS(=O)(=O)c2ccc(Oc3ccc(F)cc3)cc2)CCOCC1`, the half-maximal activity concentration (AC50) is 17.9 µM (active).
For `CCc1cc(SCc2sc(-c3ccc(C(F)(F)F)cc3)nc2CN2CCN(c3ccc(OC)cc3)CC2)ccc1OCC(=O)O`, the half-maximal activity concentration (AC50) is 1.06 µM (active).
In the case of `NC(=O)c1nc(-c2cccc(-c3cc(F)ccc3OCC(F)(F)C(F)(F)F)c2)n[nH]1`, the AC50 is 1.27 µM (active).
Consider `CCCCCCCCCC`, for which the outcome was inactive.
Still for that read-out and setting: to `CC(=O)OC1CC(C)OC(C)O1` (stereo not given) belongs “inactive”.
The same measure, in the same setting: to `S=C(S)NCCNC(=S)S.[Mn+2].[S-]C([S-])=NCCN=C([S-])[S-].[Zn+2]` belongs “inactive”.
On to `COCCOCCOC`, for which the outcome was inactive.
The same measure, in the same setting: to `Nc1ccc(C(=O)O)cc1` belongs “inactive”.
For `COc1ccc([N+](=O)[O-])cc1N`, the concentration at half-maximal activity (AC50) was 10.8 µM (active).
`CCCCc1nc2cccnc2n1Cc1ccc(-c2ccccc2-c2nnn[nH]2)cc1`: the concentration at half-maximal activity (AC50) is 2.25 µM (active).
As for `CC(C)(c1cc(Br)c(O)c(Br)c1)c1cc(Br)c(O)c(Br)c1`, the compound was classed as inactive.
On the same count and under the same terms, to `CCCCC(CC)COC(=O)CC(C(=O)OCC(CC)CCCC)S(=O)(=O)O` (stereo not given) belongs “inactive”.
With `COc1ccc(S(=O)(=O)N2C(=O)[C@@](c3ccccc3OC)(N3C[C@H](O)C[C@H]3C(=O)N(C)C)c3cc(Cl)ccc32)c(OC)c1`, the call was inactive.
Consider `c1ccc2n[nH]nc2c1`, for which the call was inactive.
With `C=CCOC(Cn1ccnc1)c1ccc(Cl)cc1Cl` (stereo not given), the half-maximal activity concentration (AC50) is 14 µM (active).
For the compound `CN(C)C(=O)C1(N2CCCCC2)CCN(CC[C@@]2(c3ccc(Cl)c(Cl)c3)CN(C(=O)c3ccccc3)CCO2)CC1`, the AC50 was 17.1 µM (active).
On to `CCN(Cc1cccc(S(=O)(=O)O)c1)c1ccc(C(=C2C=CC(=[N+](CC)Cc3cccc(S(=O)(=O)O)c3)C=C2)c2ccccc2S(=O)(=O)[O-])cc1`, for which the compound was classed as inactive.
Consider `COC(=O)c1ccccc1O`, for which the compound was called inactive.
On the same count and under the same terms, to `CO[C@@H]1COCC[C@@H]1N[C@@H]1CC[C@@](C(=O)N2CCc3ncc(C(F)(F)F)cc3C2)(C(C)C)C1` belongs “inactive”.
As to `CCCCCCCCCCCCCCCCOS(=O)(=O)O`, the AC50 was 4.54 µM (active).
For the compound `CC(C)(C)c1csc(-c2cc3cc(OCc4ccccc4CC(=O)O)ccc3o2)n1`, the concentration at half-maximal activity (AC50) is 22.5 µM (active).
On to `Cn1cnc2c1c(=O)[nH]c(=O)n2C`, for which the outcome was inactive.
As for `CNS(=O)(=O)c1cc(C(=O)N2CCC(CCN3C4CCC3CC(n3c(C)nc5ccccc53)C4)(c3cccc(F)c3)CC2)c(Cl)cc1F` (stereo not given), the AC50 was 16.7 µM (active).
As to `CCCCCCCCCCCCCCOS(=O)(=O)O`, the compound was classed as inactive.
On the same count and under the same terms, the value for `CC(C)(O)c1coc(S(=O)(=O)NC(=O)Nc2c3c(cc4c2CCC4)CCC3)c1` was “inactive”; that for `CCCCOC(=O)CC(CC(=O)OCCCC)(OC(C)=O)C(=O)OCCCC` was “inactive”.
Turning to `CCN(Cc1cccnc1)C(=O)c1cccc(Cl)c1[C@]1(C)C(=O)N(Cc2ccc(OC)cc2OC)c2ccc(Cl)cc21`, the AC50 is 9.73 µM (active).
For `CC(=O)S[C@H](C(=O)N[C@H]1Cc2ccccc2[C@H]2CCC[C@@H](C(=O)O)N2C1=O)C(C)C`, the outcome was inactive.
On the same count and under the same terms, the value for `COc1ccc2sc(C(=O)Nc3nnn[nH]3)c(OC(C)C)c2c1` was “inactive”.
On to `O=C1c2c(O)cccc2Cc2cccc(O)c21`, for which the AC50 is 15.7 µM (active).
